This is an account of results in the supplement of paper PMC13380429.

In assay [1] the test system is Vero E6 infected with SARS-CoV-2. Put plainly: morphology score (similarity to uninfected cells); higher = more like uninfected cells. Particulars: 24 h.
Assay [2] has the same test system. Description: SARS-CoV-2 infection rate relative to infected DMSO; higher = more infection, active = 60 or less. The note with it: 24 h.

Compound `COc1cc2c(cc1OC)CC(=O)N(CCCN(C)C[C@H]1Cc3cc(OC)c(OC)cc31)CC2` [ivabradine] (10 µM) registered a morphology score in assay [1] of 0.15. The SARS-CoV-2 infection rate in assay [2] was 112% (inactive).
In assay [1], `Oc1ccc2c(c1)CC[C@H](c1ccccc1)[C@@H]2c1ccc(OCCN2CCCC2)cc1` [lasofoxifene] (0.833333 µM) had a morphology score of 0.106. In addition, the SARS-CoV-2 infection rate in assay [2] was 97% (inactive).
With `c1cc(CN2CCCNCCNCCCNCC2)ccc1CN1CCCNCCNCCCNCC1` [plerixafor] (10 µM), in assay [1], the morphology score was 0.0853. The SARS-CoV-2 infection rate in assay [2] is 95.5% (inactive).
The compound `C[N+]12CCCCC1CCC(=C(c1cccs1)c1cccs1)C2` (centres undefined) [tiquizium] (10 µM) came in with a morphology score in assay [1] of 0.138. Also, the SARS-CoV-2 infection rate in assay [2] is 93.5% (inactive).
For the compound `Cc1ccc2c(c1)c1c(n2CCc2ccc(C)nc2)CCN(C)C1` [latrepirdine] (10 µM), the morphology score in assay [1] was 0.241. Moreover, the SARS-CoV-2 infection rate in assay [2] is 96.5% (inactive).
For `COc1ccc(-c2cc(=O)c3c(O)c(OC)c(O)cc3o2)cc1OC` [eupatilin] (10 µM), in that order: -0.0115 and 109% (inactive).
On to `Cc1cc(O)c2c(c1)C(=O)c1cc(O)cc(O)c1C2=O` [emodin] (10 µM), for which, in assay [1], the morphology score was found to be 0.146. In addition, in assay [2], the SARS-CoV-2 infection rate was 106% (inactive).
